Only some compounds are listed: those with a hit (about 12% of all), similar ones and a draw of the others.
Sfp PPTase inh – Sfp phosphopantetheinyl transferase inhibition; Q9F4F7; Biochemical Sfp PPTase activity, qHTS; Potency, µM, without a hit: largest response in the series, negative = inhibition, usual class: inhibitors; 3.5% of 310,000 active;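 note: the enzyme is Sfp with the accession as filed and its product quenches rhodamine fluorescence; 0% = enzyme reaction without inhibitor and -100% = no enzyme wells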
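Step 1, compound plus 15 nM Sfp-PPTase, 15 min, room temperature. Step 2, add rhodamine-CoA (5 uM) and BHQ-2-YbbR (12.5 uM). Step 3, read 525/598 nm fluorescence at 0 and 30 min.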
HP1b binding inh – inhibitors of HP1-beta chromodomain binding to methylated histone tails. Potency, µM (highest dose often 114 µM), for the others: at the highest dose activity change, negative = inhibition, actives largely listed as inhibitors. AlphaScreen HP1-beta / biotin-H3K9me3 peptide binding. P83916. 0.56% of 390,000 active; note: nearly all actives have a fitted effect of over 70% in size
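Compound inhibition of the preformed complex between 50 nM HP1-beta and 50 nM biotinylated H3K9me3 peptide was read by AlphaScreen. Buffer was PBS pH 7.4 with 0.01% Tween-20. Incubations ran 30 min at room temperature, with 10 ug/mL donor/acceptor beads.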
G9a inh – inhibitors of human histone lysine methyltransferase G9a; G9a H3K9 monomethylation, AlphaScreen, 2 h; Potency, µM (titrated, usually from 102 µM), inactives show at the top dose activity, negative = inhibition, actives largely listed as inhibitors; 8.8% of 350,000 active; AID 504332; note: % is set by controls: 0 for no effect and ±100 for the full control effect; nearly all actives have a fitted effect of over 75% in size
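AlphaScreen detection with an anti-monomethyl H3K9 antibody quantified product after a 2 h room-temperature reaction containing 500 nM biotinylated H3K9 peptide, 20 µM SAM and 20 nM enzyme, which had been preincubated 15 min with compound.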
BAZ2B block – blocks human BAZ2B; AlphaScreen BAZ2B-H3K14Ac peptide displacement; 4.4% of 360,000 active; Q9UIF8; Potency, µM (top dose mostly 114 µM), inactives show at the highest dose activity change, negative = inhibition, most hits filed as inhibitors; note: % is set by controls: 0 for no effect and ±100 for the full control effect; nearly all actives have a fitted effect of over 60% in size
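In this displacement format the biotinylated H3(5-23) peptide acetylated at Lys14 serves as ligand at 50 nM, with BAZ2B at 50 nM in PBS pH 7.4 containing 0.01% Tween-20. Donor and acceptor beads are 10 ug/mL final.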
JMJD2A Tudor inh – inhibitors of human JMJD2A Tudor domain; O75164; AlphaScreen JMJD2A-Tudor / H3K4me3 peptide binding; Potency, µM (doses to about 114 µM), for inactives: top-dose activity change, negative = inhibition, actives largely listed as inhibitors; 4.4% of 390,000 active; AID 504339; note: % is set by controls: 0 for no effect and ±100 for the full control effect; nearly all actives have a fitted effect of over 50% in size
* = called active by the depositor; u = inconclusive; x = not tested or not shown; [ ] = remark or other dose. Calls come from the whole dose curve; as a rule, active = well fitted curve in the direction sought with a large enough effect; inconclusive = small, poorly fitted or top-dose-only effect, or another doubt; inactive = no such curve, though single readings can be large; an effect the other way counts as inactive or inconclusive. Potency is the fitted concentration of half-maximal effect.

SMILES | Sfp PPTase inh | HP1b binding inh | G9a inh | BAZ2B block | JMJD2A Tudor inh
Cc1cc(C)c(S(=O)(=O)Nc2ccncc2)cc1C | 1.5% | 26.5% | x | 2.4% | -3.5%
CCOC(=O)c1c2c(n(-c3ccc(OC)cc3)c1C)C(=O)C(=O)c1ccccc1-2 | x | u | x | x | 17.8µM*
Cn1cccc1Cc1nnc(SCC(=O)NCc2ccccc2Cl)n1-c1ccc(F)cc1 | 3.8% | -3.1% | 79.4µM* | u | -35.0%
CSCC[C@H](NC(=O)N1CCn2c1nc1ccccc12)C(=O)NCc1ccccc1 | 26.0% | 31.2% | 44.7µM* | u | u
CCc1ccc2c(c1)C1(C(=O)N2)N2CCCC2C(C(=O)c2ccc3ccccc3c2)C12C(=O)Nc1ccccc12 (centres undefined) | 0.3% | -13.6% | 14.1µM* | u | -35.6%
COC(=O)C1=C(C)N(C)C(=O)/C1=C\c1cccs1 | 8.9% | u | u | u | u
COc1cc(CNc2ccc3c(c2)ncn3C(C)C)cc(OC)c1OC | x | 10.7% | u | -27.5% | -19.8%
O=C(O)c1ccc(-c2cccc([N+](=O)[O-])c2)o1 | 50.1µM* | 24.0% | -16.4% | u | -5.9%[11.4 µM]
CCCCCOC(=O)C(C)c1c(C)[nH]c(=S)[nH]c1=O (centres undefined) | 11.4% | 41.4% | 70.8µM* | 11.7% | 10.3%
COc1ccccc1COCC(O)CNCCc1ccc(C(F)(F)F)cc1 (centres undefined) | u | -22.1% | 3.98µM* | 25.1µM* | 79.4µM*
NC(Cc1ccc2nonc2c1)C(=O)O (centres undefined) | u | -6.3% | 12.6µM* | 79.4µM* | 8.91µM*
CC(=O)N1CCC2(CC1)C(C#N)=C(N)OC1=C2C(=O)CC(C)(C)C1 | 6.9% | 42.2% | 2.5%[59 µM] | 5.1% | 9.6%
O=C[C@@H]1CCCN1C(=O)[C@@H]1CCCN1C(=O)OCc1ccccc1 | 56.2µM* | x | 8.91µM* | x | x
Cn1cccc1/C=N/NC(=O)CNc1ccc2ccccc2c1 | 10.2% | u | 3.98µM* | 25.1µM* | 56.2µM*
COc1ccccc1CN1C[C@@H]2C[C@@H](c3ccccc3C)N3CCC[C@@]23C1=O | 14.7% | 6.2% | 5.1% | -10.9% | -28.3%
CC1Cc2ccccc2N1C(=O)CSc1nncn1C (centres undefined) | 18.3% | 29.7% | -2.4% | -11.2% | -10.5%
O=c1c2ccccc2sn1-c1nccs1 | 2.24µM* | u | 1.41µM* | 5.01µM* | 5.62µM*
COc1ccc(/C=C2\CCc3ccccc3C2=O)cc1O | -8.0% | -14.4% | 79.4µM* | u | u
c1ccc2c(c1)CCOC2CNCCCN1CCCCC1 (centres undefined) | 15.3% | 37.7% | 22.4µM* | -0.5% | -12.2%
Cc1ccccc1CN(c1ccc(C(=O)N2CCN(C)CC2)cc1)S(C)(=O)=O | x | 14.5% | x | x | -3.8%
O=C(CSc1nnc(NC(=O)C2CC2)s1)NCc1cccs1 | 10.4% | 37.1% | 12.6% | -11.9% | -5.8%
Cc1ccccc1-c1nccc(-n2ccnc2)n1 | 56.2µM* | x | x | x | x
CCOC(=O)c1cc(-c2ccccc2)sc1NC(=O)CCN1C(=O)c2ccccc2C1=O | 15.4% | 11.0% | 13.0%[59 µM] | 4.7% | -11.3%
Cc1ccc(CNC(=O)c2ccc(N3CCC4(CC3)CC(c3ccccc3)=NO4)c(NC(=O)c3c(Cl)cccc3Cl)c2)cc1 | x | 42.9% | -1.5%[2.33 µM] | -25.4% | -12.8%
O=C(NCCC1=CCCCC1)C1CCN(C(=O)N2CCOc3ccc(Cl)cc32)CC1 | x | 20.9% | -31.7%[59 µM] | -33.8% | -22.7%
SMILES | Sfp PPTase inh | HP1b binding inh | G9a inh | BAZ2B block | JMJD2A Tudor inh
COc1cccc(C=NNC(=O)c2ccncc2)c1O | x | 15.0% | x | x | 56.2µM*
CC1CCC(NC(=O)CCc2cn(Cc3ccccc3Cl)c3ccccc23)CC1 (centres undefined) | x | 13.9% | -30.7%[59 µM] | u | -17.9%
CCc1n[nH]c(=S)n1/N=C/c1cc(Br)c(OC)cc1OC | -18.9% | 20.1% | 2.51µM* | -5.0% | u
CC(C)Oc1ccc(C(=O)Nc2ncn[nH]2)cc1 | 8.9% | 60.3% | -71.1% | 50.1µM* | u
CCN(Cc1ccncc1)S(=O)(=O)c1ccc(C(C)=O)cc1 | 79.4µM* | -0.2% | u | 12.7% | -23.1%
CCCCn1c(-c2c(Cl)c(C)nn2C)n[nH]c1=S | -8.8% | -15.2% | 8.91µM* | -22.2% | 12.6µM*
Cc1ccc(S(=O)(=O)N2CCN(c3cc4c(cc3[N+](=O)[O-])n(C)c(=O)n4C)CC2)cc1 | -1.6% | -11.5% | u | u | -33.5%
O=C(Nc1ccc(N2CCOCC2)cc1)C1(c2ccc(Cl)cc2)CCC1 | 12.3% | -6.1% | 44.7µM* | u | -32.9%
CSc1nnc(-c2cccn(Cc3ccccc3)c2=O)o1 | 0.9% | 22.7% | -34.2% | -15.6% | -15.8%[57.1 µM]
CC1(C)CC(=O)C2=C(C1)OC1=C(C(=O)CC(C)(C)C1)C2c1cc([N+](=O)[O-])cc([N+](=O)[O-])c1O | 11.2µM* | u | 58.9%[12.7 µM] | 21.3% | -11.3%[11.4 µM]
Cc1ccc(C)c(S(=O)(=O)N2CCCOC2CNC(=O)C(=O)NCCc2ccco2)c1 (centres undefined) | 10.4% | 5.5% | u | u | -19.4%
COc1ccccc1CNC(=O)c1ccc2c(c1)N(Cc1ccc(C)cc1)CCS2 | x | 38.8% | -18.9%[59 µM] | -20.6% | -22.5%
C[C@H]([C@H](C)N1CC(=O)NC(=O)C1)N1CC(=O)NC(=O)C1 | u | x | 2.24µM* | x | x
Cc1cc(OCC(=O)NCc2nc(-c3ccccc3)no2)c(C)cc1Br | -18.1% | 25.9% | 8.9%[12.7 µM] | -2.5% | 6.8%
CN(C)CCCOc1ccc(Cl)cc1Br | -14.4% | u | 30.5%[0.501 µM] | 44.7µM* | 1µM*
COc1ccc(OCC(O)CN2CCN(c3ccccc3)CC2)cc1 (centres undefined) | 2.6% | 22.0% | 28.6%[0.501 µM] | -11.6% | u
CCCCCN1C(C)=CC(=C(C#N)C#N)C=C1C | 14.1% | 40.9% | 6.8% | 5.8% | 8.6%
CC(=O)Nc1ccc(-c2cn3c(n2)SCC3)cc1 | -0.8% | u | 15.6%[2.33 µM] | -14.4% | -20.0%
Oc1cccc(/C=N/N2CCN(C3c4ccccc4-c4ccccc43)CC2)c1 | 27.8% | u | u | u | 39.8µM*
O=C(CN1CCN(S(=O)(=O)c2ccccc2F)CC1)N1CCc2ccccc2C1 | x | -26.2% | x | x | 0.794µM*
COCc1cc(C)nc(SCC(=O)Nc2cc3c(cc2C#N)OCO3)c1C#N | 0.5% | 13.1% | -11.0%[2.33 µM] | 9.4% | -3.8%
CCc1nnc(NC(=O)c2ccc3c(=O)n4c(nc3c2)CCCCC4)s1 | 11.4% | -20.6% | u | -5.7% | -22.1%
Cc1[nH]c(-c2ccco2)nc1C(=O)O | 79.4µM* | 0.6% | 20µM* | u | 10µM*
CCc1ccc(NS(=O)(=O)c2c(C)noc2C)cc1 | 10.2% | 22.7%[57 µM] | 5.5% | 1.8% | -6.9%
CCOc1ccccc1CN(CCc1ccc2c(c1)OCO2)Cc1cc(OC)c(OC)cc1OC | x | u | 0.708µM* | 44.7µM* | 5.62µM*

Screens: PubChem, National Center for Advancing Translational Sciences (NCATS)
